Results on 33 molecules are retold here after PubChem BioAssay (Tox21).

The structures appear in SMILES notation. Several values for one entry are separate records, joined by “and”; a condition that tells them apart may be missing. Equal values may be shown once. Inconclusive results are not listed. A call without a number means that no potency is given here. Activity calls are given as the source filed them. Calls follow the shape of the dose curve; as a rule, active = well fitted inhibition curve with a large enough effect in the repeat runs; inconclusive = weak or mixed curves; inactive = flat fitted curve, though single readings scatter. Starred links: 1 amine or outer side, 2 acyl side, 3 side chain; linkers in the order of their positions; H or OH if unused. Positions of bridges follow the written chain, without caps; N, C: chain ends. Non-standard residues stand in square brackets, D forms with d. Residues, ends and D or L forms follow the SMILES beside them. Chains are numbered I, II in the order given. Actinocin(9to1) = Cc1c2oc3c(C)ccc(C(=O)[*:1])c3nc-2c(C(=O)[*:2])c(N)c1=O; NMeV = CN[C@H](C(=O)O)C(C)C; Sar = CNCC(=O)O
Potency is read from the fitted curve at half-maximal effect.

Chain of Luciferin 4-monooxygenase (Photinus pyralis) (P08659 whole entry, looked up): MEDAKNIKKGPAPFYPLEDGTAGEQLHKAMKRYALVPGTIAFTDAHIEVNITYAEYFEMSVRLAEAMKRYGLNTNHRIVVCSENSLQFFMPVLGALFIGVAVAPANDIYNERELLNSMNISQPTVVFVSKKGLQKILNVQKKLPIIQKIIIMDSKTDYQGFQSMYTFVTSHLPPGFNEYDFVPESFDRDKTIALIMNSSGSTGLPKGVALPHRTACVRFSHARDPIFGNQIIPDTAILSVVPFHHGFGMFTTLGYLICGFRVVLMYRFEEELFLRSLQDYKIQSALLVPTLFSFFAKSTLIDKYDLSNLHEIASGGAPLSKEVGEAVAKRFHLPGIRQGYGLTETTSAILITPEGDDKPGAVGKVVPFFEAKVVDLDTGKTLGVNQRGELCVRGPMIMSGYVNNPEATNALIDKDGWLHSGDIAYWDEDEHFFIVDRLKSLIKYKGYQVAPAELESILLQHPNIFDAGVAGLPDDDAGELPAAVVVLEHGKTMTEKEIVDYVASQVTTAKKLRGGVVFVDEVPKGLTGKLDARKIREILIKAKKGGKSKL

The target of this experiment is Luciferin 4-monooxygenase (Photinus pyralis) (UniProt P08659). Kind of experiment: qHTS assay to identify small molecule inhibitors of firefly luciferase (AID 1224835). Also: nearly all actives have a fitted effect of over 25% in size. The settings on record: purified P. pyralis luciferase, luminescence inhibition; series mostly up to 115 µM. An outline of the steps:
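Biochemical qHTS: compounds run as interplate titrations against purified firefly enzyme, with D-luciferin and ATP each at its KM concentration. Light output recorded by CCD imaging.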
On the technique in general: In qHTS, concentration-response curves come from the screen itself.
As to `CC1COC(=O)O1` (stereo not drawn), the Potency result is “inactive”.
`CCOc1ccccc1C(N)=O`: the Potency entry was “inactive”.
The value for `O=Nc1ccc(Nc2ccccc2)cc1` was 35.8 µM (active) and 39.9 µM (active); that for `Oc1ccc(Cl)cc1Cc1cc(Cl)ccc1O` was “inactive”.
The value for `Clc1ccc2c(c1)C(N1CCNCC1)=Nc1ccccc1O2` was “inactive”; that for `CC(=O)CC(C)=O` was “inactive”; that for `CCN(CC)C(=S)SSC(=S)N(CC)CC` was 8.94 µM (active) and 6.48 µM (active) and 8.71 µM (active).
Then `CC[C@H]1CN2CCc3cc(OC)c(OC)cc3[C@@H]2C[C@@H]1C[C@H]1NCCc2cc(OC)c(OC)cc21`, with “inactive”.
Take `Nc1cc(S(=O)(=O)O)cc2cc(S(=O)(=O)O)cc(O)c12`: the Potency was 31.7 µM (active).
On to `CCC(C)(C)C(=O)O[C@H]1C[C@@H](C)C=C2C=C[C@H](C)[C@H](CC[C@@H]3C[C@@H](O)CC(=O)O3)[C@H]21`, for which the Potency result was “inactive”.
With `CC[C@]1(O)C[C@@H]2CN(CCc3c([nH]c4ccccc34)[C@@](C(=O)OC)(c3cc4c(cc3OC)N(C)[C@H]3[C@@](O)(C(=O)OC)[C@H](OC(C)=O)[C@]5(CC)C=CCN6CC[C@]43[C@@H]65)C2)C1`, the Potency result is “inactive”.
Then `CCCCC(CC)COC(=O)CC(C(=O)OCC(CC)CCCC)S(=O)(=O)O` (stereo not drawn), with “inactive”; and `CCCCCCCCCCCC[N+](C)(C)C`, with “inactive”.
`Cc1c2oc3c(C)ccc(C(=O)N[C@@H]4C(=O)N[C@H](C(C)C)C(=O)N5CCC[C@H]5C(=O)N(C)CC(=O)N(C)[C@@H](C(C)C)C(=O)O[C@@H]4C)c3nc-2c(C(=O)N[C@@H]2C(=O)N[C@H](C(C)C)C(=O)N3CCC[C@H]3C(=O)N(C)CC(=O)N(C)[C@@H](C(C)C)C(=O)O[C@@H]2C)c(N)c1=O` (I: T[dV]P[Sar][NMeV] / II: T[dV]P[Sar][NMeV]; ester I:1-I:C, II:1-II:C; linker I:N-II:N via Actinocin(9to1)): the Potency result was “inactive”.
Then `O=C(Cl)c1cccc(C(=O)Cl)c1`, with “inactive”.
`CC(=O)C1=C(C)[C@@H]2C[C@@]3(C1)[C@H](C)CC[C@H]3C2(C)C`: the Potency entry was “inactive”.
The value for `BrC1CCC(Br)C(Br)CCC(Br)C(Br)CCC1Br` (stereo not drawn) was “inactive”; that for `OCCN1CCNCC1` was “inactive”.
Then `CCC(=O)/C=C/C1C(C)=CCCC1(C)C` (stereo not drawn), with “inactive”.
`CC(C)(C)c1cc(C(C)(C)C)c(O)c(C(C)(C)C)c1`: the Potency entry is “inactive”.
The value for `NC(=Nc1ccccc1)Nc1ccccc1` was “inactive”; that for `C=CC(=O)OCCCCCCOC(=O)C=C` was “inactive”.
Then `O=S(=O)(O)c1ccc2nc(-c3ccccc3)[nH]c2c1`, with 19 µM (active) and 12.3 µM (active); and `COC(=O)[C@H]1[C@H]2C[C@@H]3c4[nH]c5cc(OC)ccc5c4CCN3C[C@H]2C[C@@H](OC(=O)c2cc(OC)c(OC)c(OC)c2)[C@@H]1OC`, with “inactive”; and `[Cl][In]([Cl])[Cl]`, with 36.6 µM (active) and 39.9 µM (active).
Then `Oc1c(Cl)cc(Cl)c(Cl)c1Cc1c(O)c(Cl)cc(Cl)c1Cl`, with “inactive”; and `Cc1cc(C(C)(C)C)c(O)c(C(C)(C)C)c1`, with “inactive”; and `CC(=O)O[C@]1(C(C)=O)CC[C@H]2[C@@H]3C[C@H](C)C4=CC(=O)CC[C@]4(C)[C@H]3CC[C@@]21C`, with “inactive”.
Take `CCCCCC(=O)O[C@]1(C(C)=O)CC[C@H]2[C@@H]3CCC4=CC(=O)CC[C@]4(C)[C@H]3CC[C@@]21C`: the Potency entry is “inactive”.
Then `Cc1cc(C2(c3cc(C)c(O)cc3C)OS(=O)(=O)c3ccccc32)c(C)cc1O`, with 35.6 µM (active).
The value for `O=C1OC2(c3ccc(O)cc3Oc3cc(O)ccc32)c2ccccc21` was “inactive”.
The value for `CC(COc1ccccc1)N(CCCl)Cc1ccccc1` (stereo not drawn) was “inactive”; that for `C=C(C)C(=O)O` was “inactive”.
